Shown are actives, neighbours in structure and some others; about 3.1% of the full set was active somewhere.
IL-2 act: IL-2 activation; AID 652025; IL-2 activation reporter assay, cell-based qHTS; stimulated with anti-CD3/CD4/CD28 beads; in transgenic mouse T cells; activation, % (series mostly up to about 46 µM); 360,000 tested, 0.065% active; in the data active = activation above about 50%; inconclusive = mostly about 30% to 49%; also: 0% is about no effect
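Quantitative HTS in unstimulated transgenic mouse T cells, with memory T cells as non-tolerant control and PMA/ionomycin as tolerance-bypass control. Compound pretreatment lasted 60 minutes before 18 h bead stimulation; EGFP/DsRed fluorescence read.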
Nrf2 activator: activators of Nrf2 (ARE) signaling; AREc32 ARE-luciferase reporter (MCF7-derived line), luminescence, 24 h; Potency, µM (titrated, usually from 46.1 µM), without a hit: at the top dose activation, most hits filed as activators; 410,000 tested, 0.31% active; AID 624171; also: potency is read from the fitted curve at half-maximal effect; % of control where 0% means no effect; nearly all actives have a fitted effect of over 65% in size
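Quantitative high-throughput format: AREc32 reporter cells, 1000 per well, received compound by pin transfer and were incubated 24 hr at 37 deg C, 5% CO2, before Steady-Glo luminescence detection.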
ELG1 repair inh: blocks ELG1-dependent DNA repair in HEK293T cells | HEK293T ELG1-luciferase reporter, luminescence, 16 h; DNA damage induced by 5-fluorouridine | AID 504467 | 330,000 tested, 2.3% active | Potency, µM (highest dose often 46.1 µM), for inactives: at the top dose activity change, negative = inhibition, hits mostly inhibitors; also: potency is read from the fitted curve at half-maximal effect; % is scaled to controls: 0 for no effect and ±100 for the full control effect; nearly all actives have a fitted effect of over 55% in size
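Cells (2,000 per well) received 5-fluorouridine plus test compound or DMSO and were incubated 16 hr at 37 °C, 5% CO2. Luciferase activity was read by luminescence 30 min after ONE-Glo addition; signal suppression marked inhibition of damage-induced ELG1 function.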
BRCA1 expr act: BRCA1 expression activation | MCF7-BRCA1-FFLuc reporter, luminescence, 48 h; response scale: scaled: vehicle 0%, 10 µM genistein 100% | Potency, µM (titrated, usually from 46.1 µM), for the others: top-dose activation, usual class: activators | 380,000 tested, 1.1% active | AID 624202; also: potency is read from the fitted curve at half-maximal effect; nearly all actives have a fitted effect of over 80% in size
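Reporter cells (MCF7, BRCA1 promoter-firefly luciferase) received library compounds across a concentration series for 48 h. End-point luminescence was measured and concentration-effect curves derived after normalization.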
An asterisk follows results filed as active; u = inconclusive; x = no result given; [ ] = remark or other dose. Unless noted, calls follow the shape of the dose curve; as a rule, active = well fitted curve in the direction sought with a large enough effect; inconclusive = small, poorly fitted or top-dose-only effect, or another doubt; inactive = no such curve, though single readings can be large; an effect the other way counts as inactive or inconclusive.

SMILES	IL-2 act	Nrf2 activator	ELG1 repair inh	BRCA1 expr act
COc1ccc2[nH]c(=O)c(CN(Cc3ccccc3)C(=S)NCC3CCCO3)cc2c1 (centres undefined)	-4	2%	u	-10%
O=S(=O)(Nc1cccc2ccccc12)c1cccc2ccccc12	x	x	x	-34%
CC(C)C(=O)NNc1nc2ccccc2s1	-1	3%	u	8.9µM*
Cc1ccc(C(c2nc3ccccc3[nH]2)n2c(-c3ccccc3)nc3ccccc32)cc1 (centres undefined)	-1	8%	x	4.5µM*
O=C(Nc1cccc(S(=O)(=O)N2CCCC2)c1)c1ccc2c(=O)n3c(nc2c1)CCCCC3	-6	0%	5.8µM*	-65%
Cc1nc(C(=O)Nc2ccccc2)sc1C(=O)Nc1ccccc1	0	7%	u	2.8µM*
O=C(NCCSc1ccccc1)c1ccccc1Cl	-2	0%	u	2.8µM*
COc1ccccc1N1C(=O)S/C(=C\c2ccc(C)s2)C1=O	88*	5%	u	70%
N/C(=N\OC(=O)COc1ccc2ccccc2c1Br)c1cccnc1	x	x	-6%	x
Cc1cc(NC(=O)c2ccccc2)n(-c2nc3ccccc3[nH]2)n1	-1	0%	-9%	0%
COc1cccc(-c2nc(S(=O)(=O)c3ccc(Cl)cc3)c(NCc3ccccc3)o2)c1	x	1%	x	x
Cc1cc(C(=O)COC(=O)c2cc(Cl)c(O)c(Cl)c2)c(C)n1C	2	1%	u	88%
COc1ccc(C(=O)Nc2ccccc2N2CCOCC2)cc1[N+](=O)[O-]	0	2%	13%	-26%
C#CCNC(=O)C[C@@H]1C[C@@]2(C(=O)OCC)CCCC=C2N(CCC2=CCCCC2)C1=O	0	x	x	x
COc1ccc(CCNC(=O)/C(C#N)=C2\N=C(NC(=O)c3ccco3)c3ccccc32)cc1	0	0%	7.3µM*	-27%
Cc1cc(C)cc(S(=O)(=O)c2cnc3ccccc3n2)c1	-1	22µM*	5%	-18%
CCCCNc1c(-c2ccc(OC)c(SC(C)CC)c2)nc2ccc(C)cn12 (centres undefined)	-1	-2%	7.3µM*	-82%
Cc1ccc(C(=O)O)cc1-c1ccc(/C=C2\SC(=O)N(CC(=O)Nc3ccccc3)C2=O)o1	0	0%	-13%	-8%
O=C(COC(=O)C12CC3CC(CC(Cl)(C3)C1)C2)NCc1ccco1	x	x	x	0%
CCc1ccc(CNc2ccc3c(c2)ncn3C)cc1	-2	3%	u	u
Cc1ccc(S(=O)(=O)N2C[C@H]3N(C(=O)OC(C)C)N(C(=O)OC(C)C)C[C@H](OC(=O)Nc4c(C)noc4C)[C@@]3(O)C2)cc1	4	0%	x	7%
CN(C)S(=O)(=O)c1ccc(C(=O)NCCOc2ccccc2)cc1	-2	-1%	u	100%
COc1ccc(-c2nnn(Cc3ccccc3)n2)cc1OC	-3	2%[9.22 µM]	13%	35%
CCN(CC)S(=O)(=O)c1ccc(N2CCOCC2)c(NC(=O)c2cc(C)cc(C)c2)c1	-5	0%	8.2µM*	-15%
Cc1cc(C)n(-c2ccc(C(=O)NC3=NCCS3)cc2)n1	1	0%	u	11µM*
SMILES	IL-2 act	Nrf2 activator	ELG1 repair inh	BRCA1 expr act
Cc1ccc(N(C)C(=O)Cn2cc(S(=O)(=O)N3CCCC3)c(S(=O)(=O)N3CCCC3)c2)cc1	x	-1%	x	x
CCOc1cc(CN2CCN(C(=O)c3cccc4ccccc34)CC2)ccc1OC	0	1%	15µM*	-15%
Cc1cc2cc(CCNC(=O)c3cccc([N+](=O)[O-])c3)c(=O)[nH]c2cc1C	0	0%	23µM*	-20%
O=C(c1cc(-c2ccc(Cl)cc2)on1)N1CCOCC1	-2	-1%	u	24%
CN(Cc1ccccc1)C(=O)c1cccc(NC(=O)Cc2cccc(NC(=O)C3CCN(C(=O)C4CCC4)CC3)c2)c1	0	5%	x	10%
CCN1C/C(=C\c2cccc([N+](=O)[O-])c2)C(=O)/C(=C/c2cccc([N+](=O)[O-])c2)C1	-4	u	3.3µM*	-86%
Cc1cccc(C)c1-n1c(SCC(=O)N2CC(=O)Nc3ccccc32)nc2ccccc2c1=O	1	-1%[9.22 µM]	-29%	-54%
Cc1ccccc1Cn1nc(C)c(NC(=O)c2sc3ccccc3c2Cl)c1C	-1	0%	26µM*	-66%
COc1ccc(CNC(=O)Cn2c(=O)nc(-c3ccccc3F)c3cc(Cl)ccc32)cc1	x	0%	x	x
COc1ccc2oc(=O)c(-c3csc(Nc4cccc(O)c4)n3)cc2c1	-2	4%	26µM*	-71%
COC(=O)C[C@@H]1OC[C@H](Cc2ccccc2)N1S(=O)(=O)c1ccc(C)cc1	0	x	x	x
CN(Cc1ccc(OC(F)F)cc1)C(=O)C1CCN(S(=O)(=O)c2ccc3c(c2)OCCO3)CC1	-1	4%	7.3µM*	-13%
CCn1c(=O)c([N+](=O)[O-])c(N2CCN(Cc3ccc4c(c3)OCO4)CC2)c2ccccc21	3	-1%	15µM*	-73%
CN1CCN(C(CNC(=O)c2c(F)cccc2F)c2ccc3c(c2)OCO3)CC1 (centres undefined)	x	0%	x	x
O=C(/C=C/c1ccc2ccccc2n1)N1CCN(S(=O)(=O)c2ccc(F)cc2)CC1	0	7%	u	-21%
COC(=O)c1ccccc1NC(=O)COc1ccccc1[N+](=O)[O-]	1	5µM*	u	-46%
O=C(CN1CCN(Cc2ccccc2F)CC1)Nc1ccccc1Cl	-1	-1%	10µM*	4%
COc1ccc(C(=O)NC(=S)Nc2ccccc2N2CCOCC2)cc1[N+](=O)[O-]	0	3%	18µM*	-51%
CCN(CC)CCNC(=O)CCc1c(C)nc2c(c(C)nn2-c2ccc(C)c(C)c2)c1C	1	6%	u	-58%
Cc1ccc(-c2cc3ncc(C(=O)c4cc([N+](=O)[O-])ccc4O)cn3n2)cc1	x	3%	x	0%
CCOC(=O)c1oc2nc3c(cc2c1N)CCCC3	5	0%	u	u
Cc1ccc(CN(Cc2ccco2)c2cnc(S(C)(=O)=O)nc2C(=O)Nc2ccccc2Br)o1	x	1%	x	x
Cc1ncc(CC(=O)n2cc(C(=O)c3cc(F)ccc3O)cn2)s1	-2	2%	-7%	6%
CCOC(=O)c1[nH]c(C)c(CCC(=O)Nc2ccccc2C(=O)OC)c1C	x	0%	x	x
Cn1c(SCC(=O)Nc2ccc3nc(SCC(=O)N4CCCC4)sc3c2)nnc1-c1ccccc1	0	3%	21µM*	13%
Cc1ccc(-n2c(SCC(=O)N/N=C/c3c(C)nn(-c4ccccc4)c3C)nc3ccccc3c2=O)cc1	-2	1%	23µM*	-53%
CC(C)c1ccc(-n2cccc2/C=C2/C(=N)N3C=CSC3=NC2=O)cc1	0	6%	16µM*	-50%
Cn1c(=O)c2c(nc(NC3CCCCC3)n2CC(=O)C23CC4CC(CC(C4)C2)C3)n(C)c1=O	3	2%	7.3µM*	-14%
CN(Cc1ccccc1)C1=CC(=[N+]2CCCCC2)CC(C)(C)C1	-3	0%	u	-52%
CN(C)S(=O)(=O)c1ccc(C(=O)Nc2ccc3ncccc3c2)cc1	0	0%	u	13µM*

Screens deposited in PubChem by National Center for Advancing Translational Sciences (NCATS).
